MCL1-BIM inh – disrupts human MCL1 binding to BIM-BH3 peptide. inhibition, % at 10.9 µM. 320,000 tested, 0.68% active. GST-MCL1 / FITC-Bim-BH3 fluorescence polarization;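 active = inhibition above the mean inhibition of all tested compounds plus 3 SD, set per campaign, cut at about 40% in these data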;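 also: 0% = DMSO wells and 100% = unlabeled Bim-BH3 peptide control; higher means more loss of mP so more displacement of Bim peptide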
Target sequence (Q07820 whole entry, looked up): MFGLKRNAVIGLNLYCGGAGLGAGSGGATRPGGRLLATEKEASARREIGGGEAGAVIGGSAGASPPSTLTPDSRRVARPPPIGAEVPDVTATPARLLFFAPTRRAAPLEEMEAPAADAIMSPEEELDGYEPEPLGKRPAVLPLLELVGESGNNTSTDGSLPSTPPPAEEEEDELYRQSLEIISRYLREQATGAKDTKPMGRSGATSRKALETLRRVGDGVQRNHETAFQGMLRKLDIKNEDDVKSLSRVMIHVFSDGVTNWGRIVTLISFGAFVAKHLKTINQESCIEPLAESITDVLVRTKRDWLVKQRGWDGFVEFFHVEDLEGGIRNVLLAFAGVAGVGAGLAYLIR
GLD-1 RNA inh – GLD-1-TGE RNA interaction inhibition (C. elegans); Q17339; purified GLD-1 + fluorescein TGE RNA, fluorescence polarization; inhibition, % at 5.96 µM; 320,000 tested, 0.44% active; AID 2280;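 active = percent inhibition above a per-plate cutoff, the plate mean of test compounds plus 3 SD, cut at about 30% in these data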;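 also: 0% = DMSO wells with GLD-1 and probe and 100% = wells lacking GLD-1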
MEX-5 binding – C. elegans MEX-5 TCR-2 RNA binding activity; Q9XUB2; MEX-5/FITC-TCR2 RNA binding, fluorescence polarization; hits give low values; activity score (negative = inhibition of binding), % at 10 µM; 300,000 tested, 0.38% active;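 active = inhibition past about -25% in most replicates, and total fluorescence under double the plate's negative control median, limit read from the data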;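 also: 0% = DMSO and -100% = 5 µM competing unlabeled TCR2 RNA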
BCLXL inh – Bcl-xL (human) inhibition; inhibition, % at 10.9 µM; 320,000 tested, 0.7% active; AID 2129; GST-Bcl-xL / FITC-Bim BH3 peptide fluorescence polarization;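 active = inhibition above the mean of all tested compounds plus 3 SD, cutoff set per campaign, cut at about 30% in these data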;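 also: 0% = DMSO wells and 100% = unlabeled Bim-BH3 peptide competitor; inhibitors lower millipolarization by displacing the labeled peptide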
Target sequence (Q07817 whole entry, looked up): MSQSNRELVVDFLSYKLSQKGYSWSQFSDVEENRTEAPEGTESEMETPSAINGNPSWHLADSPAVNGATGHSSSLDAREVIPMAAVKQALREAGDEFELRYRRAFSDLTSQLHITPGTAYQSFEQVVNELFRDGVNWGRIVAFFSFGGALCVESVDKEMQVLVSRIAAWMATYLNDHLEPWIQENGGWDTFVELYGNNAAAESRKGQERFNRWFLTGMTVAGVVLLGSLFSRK
eLon inh – inhibitors of E. coli Lon protease; inhibition, % at 7.94 µM; 360,000 tested, 0.42% active; AID 602123; P0A9M0; purified E. coli Lon protease, fluorescence polarization; in the data active = inhibition above about 13%, passing the limit was not always enough;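 also: 0% = enzyme with probe and DMSO and 100% = no enzyme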
eLon confirm – E. coli Lon inhibition confirmation | shares compounds with eLon inh | purified E. coli Lon, fluorescence polarization | inhibition, % at 7.94 µM | 1,400 tested, 31% active | AID 602230; in the data active = inhibition above about 16%;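 also: 0% = enzyme with probe and DMSO and 100% = no enzyme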
* marks the source's active call; other numbers are inactive results; . = no result shown; + = active, no number. This is a sample that favours compounds with a hit; in the whole collection about 1.4% have one here.

SMILES	MCL1-BIM inh	GLD-1 RNA inh	MEX-5 binding	BCLXL inh	eLon inh	eLon confirm
COC(=O)CCC(=O)OC1(C)C(=O)C2=CN(C3CC3)C(c3ccc(OC)cc3)=CC2=C(Br)C1=O (configuration not stated)	25	9	-7	25	-14	.
Cc1c(Cl)cnc(NC(=O)CSc2nncs2)c1Cl	10	3	-1	9	-2	.
O=C1NC[C@H](CCCCN2C[C@H](Cc3ccc(O)cc3)N(CC3CCCCC3)C(=O)C2=O)N(CC2CCCCC2)C1=O	.	.	.	.	-11	.
Cc1ccc[n+](CC(=O)c2ccc(Br)cc2)c1	.	.	-1	.	-8	.
OC[C@@H]1[C@@H](c2ccc(Cl)cc2)C(c2ccc(F)cc2)=NN1c1ccccc1	.	.	.	.	-2	.
COc1ccc(-n2nnnc2C(c2cccs2)N2CCN(C/C=C/c3ccccc3)CC2)cc1 (configuration not stated)	.	.	.	.	6	.
Cc1cc(Cl)ccc1Nc1ncccc1C(N)=O	-2	1	-1	3	-8	.
O=C(N/N=C/c1coc2ccc(Cl)cc2c1=O)c1ccc(O)cc1	.	.	-4	.	-1	.
CCc1c(C)sc(NC(=S)N2CC(C)OC(C)C2)c1C(=O)OC (configuration not stated)	1	3	2	6	4	.
O=C1C(N2CCOCC2)=Cc2cccc3cccc1c23	.	.	.	.	186*	195*
CC(=O)[C@@]1(O)Cc2c(O)c3c(c(O)c2[C@H](O[C@H]2C[C@H](N)[C@H](O)[C@H](C)O2)C1)C(=O)c1ccccc1C3=O	.	.	.	.	+	+
COc1ccc(CNC(=O)[C@H](C)N2C(=O)N3CCc4c([nH]c5ccccc45)[C@@]3(C)C2=O)cc1OC	-1	1	2	5	-3	.
Cn1c(CNc2ccc(Cl)cc2)nnc1SCc1ccccc1	7	-1	-1	4	+	2
CCc1ccc(/C=N/NC(=O)C(=O)NCCCN2CCOCC2)cc1	-2	-2	1	-1	-9	.
COC(=O)c1ccc(=O)n(Cc2ccc3c(c2)OCO3)c1	-4	-4	-1	4	21*	-7
COCCSc1nnc(NC(=O)C2CC(=O)N(CCc3ccc(F)cc3)C2)s1 (configuration not stated)	7	9	-1	3	-4	.
CC(C)(C)NC(=S)N/N=C/c1cccnc1	5	-1	1	4	-4	.
COc1ccc(OC)c(CN2CCSCC2)c1	.	.	0	.	3	.
CC(C)OP(=O)(CCP(=O)(OC(C)C)OC(C)C)OC(C)C	5	5	2	3	17*	-81
O=c1c2ccccc2sn1-c1nccs1	.	.	1	.	22*	20*
CCCc1cc(=O)oc2c3c(cc(OCC(=O)N4CCC(C(=O)O)CC4)c12)OC(C)(C)CC3	.	.	.	.	12	.
CCC(C)(C)NC(=O)C(c1cccc(OC)c1OC)N(C(=O)CCC(=O)Nc1cc(C)on1)C(C)C (configuration not stated)	6	-2	2	2	21*	5
O=C1c2cccc3c([N+](=O)[O-])ccc(c23)C(=O)N1c1ccccn1	24	20	-8	25	27*	20*
Cc1ccc(S(=O)(=O)NNC(=O)Nc2cccc(C)c2C)c(C)c1	2	5	-2	2	21*	2
Cc1ncc([N+](=O)[O-])n1CC(=O)Nc1cccc(C(F)(F)F)c1	5	1	4	10	29*	-91
SMILES	MCL1-BIM inh	GLD-1 RNA inh	MEX-5 binding	BCLXL inh	eLon inh	eLon confirm
O=C(COC(=O)Cn1cnc2ccccc2c1=O)Nc1ccccc1Sc1ccc(Cl)cc1	1	10	-1	3	14	.
O=C(C1COc2ccccc2O1)N1CCN(c2ccccc2Cl)CC1 (configuration not stated)	1	6	4	6	-1	.
Cc1ccc(C2=NN(C(=O)CCCC(=O)O)C(c3ccco3)C2)cc1 (configuration not stated)	1	-1	0	7	19*	-4
O=C(NCCc1ccc(Cl)cc1)C1CCN(C(=O)c2sccc2-n2cccc2)CC1	8	2	-1	9	4	.
O=C1CCCC/C1=C\Nc1ccc(O)cc1	3	16	2	10	19*	5
CC(=O)Nc1ccc(NC2=C(Cl)C(=O)c3ccccc3C2=O)cc1	.	.	-3	.	.	.
O=C(NCCCN1CCCC1=O)c1ccc2c(=O)n(Cc3ccco3)c(=S)[nH]c2c1	6	-6	-1	13	18*	8
O=C(O)c1ccccc1Nc1cc(Cl)c2nonc2c1[N+](=O)[O-]	15	4	-3	16	1	.
NNC(=O)CSc1ncc(-c2ccccc2)[nH]1	5	-5	1	-1	15*	-4
Cc1c(NC(=O)CC2NC(=O)NC2=O)c(=O)n(-c2ccccc2)n1C (configuration not stated)	1	1	1	5	.	.
COc1ccc(C2=CC(c3ccco3)n3ncnc3N2)cc1 (configuration not stated)	.	.	.	.	49*	69*
CCCCCCCCCCS(=O)(=O)N/N=C/c1ccc(O)cc1	-8	3	2	3	4	.
COc1ccccc1N1CCN(Cc2ccc(O)c3ncccc23)CC1	2	1	1	0	15*	12
CC(=O)c1cccc(NC(=O)c2ccccc2N(Cc2ccccc2)S(C)(=O)=O)c1	-2	5	0	0	2	.
CCCCOC(=O)/C=C/c1ccc(OC(=O)OC)c(OC(=O)OC)c1	4	1	-2	2	28*	-30
COc1ccccc1N1CCN(C(=O)c2ccccc2N(C)S(=O)(=O)c2ccc(C)cc2)CC1	-1	5	2	2	-9	.
COc1ccc(OC)c(CN2CCN(c3ccccc3OC)CC2)c1	8	-1	0	5	17*	4
COc1cc2[nH]c(=S)nc(NCc3ccccn3)c2cc1OC	.	.	.	.	26*	57*
CCOC(=O)NC(=O)/C(C#N)=C\Nc1sccc1C(=O)OC	+	+	-8	+	+	2
O=C(CSc1nc2ccccc2o1)c1ccccc1	-7	-2	0	-2	53*	24*
NC(=S)N/N=C/c1coc2ccc(Cl)cc2c1=O	9	9	0	2	13*	24*
O=C1C=CC(=Nc2cccc3c2C(=O)c2ccccc2-3)O1	.	.	.	.	+	6
CSc1nnc2c(=O)[nH]c(=O)n(C)c2n1	.	.	.	.	-3	.
